# Assay results published in PMC7862700, “An all-to-all approach to the identification of sequence-specific readers for epigenetic DNA modifications on cytosine”.
# How the values were obtained:
# Assay in all cases: DAPPL (digital affinity profiling via proximity ligation, sequencing); 10 mM Tris-HCl pH 7.5, 50 mM NaCl, 1 mM DTT, 4% glycerol, room temperature, 30 min; GST-TFs on glutathione beads, 16-mer random dsDNA library, 0.1% formaldehyde crosslink after washing; high values mean tight binding
# FEV = target: T1, FEV (Homo sapiens, UniProt Q99581 1-238); settings: protein: recombinant; tags: N-terminal GST; dsDNA, one strand shown
# T1 sequence: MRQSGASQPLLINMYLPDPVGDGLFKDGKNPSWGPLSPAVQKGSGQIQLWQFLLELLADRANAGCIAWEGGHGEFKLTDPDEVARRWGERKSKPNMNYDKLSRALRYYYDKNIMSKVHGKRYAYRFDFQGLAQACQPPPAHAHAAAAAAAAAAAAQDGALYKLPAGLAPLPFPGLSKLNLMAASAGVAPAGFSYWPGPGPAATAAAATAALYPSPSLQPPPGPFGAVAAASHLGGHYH
# Outline: (§1)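 Sequencing on an Illumina NextSeq500 followed washing, crosslinking with 0.1% formaldehyde, proximity ligation (BsaI/T4 ligase, 1 h, 37 °C) and PCR amplification of pools that had been incubated for 30 min at room temperature with 200 nmole of a random double-stranded 16-mer DNA library in Tris/NaCl/DTT/glycerol buffer. Each pool held DNA-barcoded human transcription factors, expressed in yeast as GST fusions and captured on glutathione beads, plus a tag-only sample. Binding signal is a hexamer's read frequency for a factor divided by its frequency in the tag-only sample.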
# ETV5 = ETV5 (Homo sapiens, UniProt P41161 1-510); settings: protein: recombinant; tags: N-terminal GST; dsDNA, one strand shown
# Sequence of ETV5 (P41161 whole entry): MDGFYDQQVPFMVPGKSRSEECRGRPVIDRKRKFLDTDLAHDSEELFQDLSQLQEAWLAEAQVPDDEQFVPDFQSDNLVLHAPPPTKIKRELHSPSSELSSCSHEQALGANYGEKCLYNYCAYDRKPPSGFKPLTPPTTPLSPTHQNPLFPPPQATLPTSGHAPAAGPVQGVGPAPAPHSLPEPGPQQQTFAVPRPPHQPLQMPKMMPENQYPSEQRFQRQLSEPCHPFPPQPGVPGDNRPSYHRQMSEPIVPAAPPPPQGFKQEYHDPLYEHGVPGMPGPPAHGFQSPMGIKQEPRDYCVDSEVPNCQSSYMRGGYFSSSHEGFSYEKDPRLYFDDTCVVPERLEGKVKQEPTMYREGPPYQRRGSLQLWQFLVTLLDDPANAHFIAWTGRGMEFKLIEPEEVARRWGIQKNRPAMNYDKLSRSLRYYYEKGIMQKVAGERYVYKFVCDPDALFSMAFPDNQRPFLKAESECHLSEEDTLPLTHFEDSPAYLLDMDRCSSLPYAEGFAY
# Outline: as §1
# HSF1 = HSF1 (Homo sapiens, UniProt Q00613 1-529); settings: protein: recombinant; tags: N-terminal GST; chain copies: 3; dsDNA, one strand shown
# Sequence of HSF1 (Q00613 whole entry): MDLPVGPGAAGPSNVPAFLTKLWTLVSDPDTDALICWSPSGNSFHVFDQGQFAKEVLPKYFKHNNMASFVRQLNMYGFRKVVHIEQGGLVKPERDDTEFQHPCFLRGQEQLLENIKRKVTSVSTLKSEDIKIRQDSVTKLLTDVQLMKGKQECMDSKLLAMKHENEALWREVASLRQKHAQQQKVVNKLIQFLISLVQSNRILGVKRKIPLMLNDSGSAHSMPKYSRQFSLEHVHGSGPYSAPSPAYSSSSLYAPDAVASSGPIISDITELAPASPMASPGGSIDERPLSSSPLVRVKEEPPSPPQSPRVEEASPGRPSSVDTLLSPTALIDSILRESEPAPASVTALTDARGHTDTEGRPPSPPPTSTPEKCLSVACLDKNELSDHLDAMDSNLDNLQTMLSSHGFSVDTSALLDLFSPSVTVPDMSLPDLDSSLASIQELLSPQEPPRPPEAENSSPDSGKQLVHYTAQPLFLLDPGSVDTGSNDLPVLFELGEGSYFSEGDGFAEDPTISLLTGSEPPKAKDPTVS
# Outline: as §1
# SPIC = target: T2, SPIC (Homo sapiens, UniProt Q8N5J4 1-248); settings: protein: recombinant; tags: N-terminal GST; dsDNA, one strand shown
# T2 sequence: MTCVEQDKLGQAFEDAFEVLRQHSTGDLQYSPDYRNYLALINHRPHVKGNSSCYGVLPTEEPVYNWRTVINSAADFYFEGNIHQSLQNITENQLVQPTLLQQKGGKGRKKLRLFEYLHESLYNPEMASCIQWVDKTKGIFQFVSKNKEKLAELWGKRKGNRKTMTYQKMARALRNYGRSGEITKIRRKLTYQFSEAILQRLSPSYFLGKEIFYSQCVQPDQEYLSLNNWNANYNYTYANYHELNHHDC
# Outline: as §1
# ELF4 = ELF4 (Homo sapiens, UniProt Q99607 1-663); settings: protein: recombinant; tags: N-terminal GST; dsDNA, one strand shown
# Sequence of ELF4 (Q99607 whole entry): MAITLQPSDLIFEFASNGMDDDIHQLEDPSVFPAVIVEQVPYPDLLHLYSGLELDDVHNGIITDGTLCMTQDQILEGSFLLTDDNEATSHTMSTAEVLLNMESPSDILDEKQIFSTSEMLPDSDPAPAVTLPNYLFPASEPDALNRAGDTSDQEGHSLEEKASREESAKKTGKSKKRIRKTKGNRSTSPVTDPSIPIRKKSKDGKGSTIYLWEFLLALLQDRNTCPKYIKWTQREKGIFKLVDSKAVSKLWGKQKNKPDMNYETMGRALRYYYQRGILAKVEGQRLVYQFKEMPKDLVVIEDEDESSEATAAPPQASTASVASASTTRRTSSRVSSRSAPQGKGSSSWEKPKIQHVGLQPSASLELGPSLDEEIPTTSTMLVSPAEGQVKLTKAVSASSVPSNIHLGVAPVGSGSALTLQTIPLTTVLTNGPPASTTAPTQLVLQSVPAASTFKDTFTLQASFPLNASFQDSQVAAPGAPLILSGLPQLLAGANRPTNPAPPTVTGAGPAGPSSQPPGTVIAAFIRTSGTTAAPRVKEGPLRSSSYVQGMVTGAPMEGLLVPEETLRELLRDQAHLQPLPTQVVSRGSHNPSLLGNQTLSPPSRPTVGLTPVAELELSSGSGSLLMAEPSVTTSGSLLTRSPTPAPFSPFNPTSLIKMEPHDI
# Outline: as §1
# ELK4 = target: T3, ELK4 (Homo sapiens, UniProt P28324-2 1-405); settings: protein: recombinant; tags: N-terminal GST; dsDNA, one strand shown
# T3 sequence: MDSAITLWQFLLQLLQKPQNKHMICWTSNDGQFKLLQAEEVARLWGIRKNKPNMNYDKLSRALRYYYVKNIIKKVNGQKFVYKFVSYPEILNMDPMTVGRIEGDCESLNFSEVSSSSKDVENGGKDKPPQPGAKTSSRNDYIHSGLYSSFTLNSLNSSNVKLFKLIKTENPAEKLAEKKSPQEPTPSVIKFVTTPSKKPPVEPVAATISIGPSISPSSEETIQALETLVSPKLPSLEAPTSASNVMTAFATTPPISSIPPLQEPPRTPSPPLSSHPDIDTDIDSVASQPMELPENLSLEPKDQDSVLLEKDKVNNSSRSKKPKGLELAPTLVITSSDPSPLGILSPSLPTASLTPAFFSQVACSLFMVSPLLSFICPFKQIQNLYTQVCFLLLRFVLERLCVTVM
# Outline: as §1
# ETV2 = target: T4, ETV2 (Homo sapiens, UniProt O00321 1-342); settings: protein: recombinant; tags: N-terminal GST; dsDNA, one strand shown
# T4 sequence: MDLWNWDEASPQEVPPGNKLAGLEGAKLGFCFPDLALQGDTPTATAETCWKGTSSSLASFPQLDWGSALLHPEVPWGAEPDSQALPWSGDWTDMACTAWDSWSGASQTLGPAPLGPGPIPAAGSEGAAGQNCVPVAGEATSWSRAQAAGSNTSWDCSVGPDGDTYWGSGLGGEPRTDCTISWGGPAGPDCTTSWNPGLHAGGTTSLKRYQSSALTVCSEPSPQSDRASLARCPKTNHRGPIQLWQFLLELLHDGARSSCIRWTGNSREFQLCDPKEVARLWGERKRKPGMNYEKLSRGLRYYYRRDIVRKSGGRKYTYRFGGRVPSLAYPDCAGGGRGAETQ
# Outline: as §1
# ELF3 = target: T5, ELF3 (Homo sapiens, UniProt P78545 1-371); settings: protein: recombinant; tags: N-terminal GST; dsDNA, one strand shown
# T5 sequence: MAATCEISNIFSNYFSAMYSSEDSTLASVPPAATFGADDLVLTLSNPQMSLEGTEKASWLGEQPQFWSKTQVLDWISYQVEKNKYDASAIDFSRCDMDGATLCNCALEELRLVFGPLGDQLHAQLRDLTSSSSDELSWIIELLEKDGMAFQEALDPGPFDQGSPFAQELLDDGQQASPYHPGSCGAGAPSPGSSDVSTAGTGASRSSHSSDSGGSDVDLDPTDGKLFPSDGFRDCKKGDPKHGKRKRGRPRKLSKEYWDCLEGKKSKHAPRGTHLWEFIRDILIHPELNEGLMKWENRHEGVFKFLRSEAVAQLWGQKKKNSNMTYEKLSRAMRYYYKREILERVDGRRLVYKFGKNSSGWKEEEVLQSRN
# Outline: as §1
# ETV1 = ETV1 (Homo sapiens, UniProt P50549 1-477); settings: protein: recombinant; tags: N-terminal GST; dsDNA, one strand shown
# Sequence of ETV1 (P50549 whole entry): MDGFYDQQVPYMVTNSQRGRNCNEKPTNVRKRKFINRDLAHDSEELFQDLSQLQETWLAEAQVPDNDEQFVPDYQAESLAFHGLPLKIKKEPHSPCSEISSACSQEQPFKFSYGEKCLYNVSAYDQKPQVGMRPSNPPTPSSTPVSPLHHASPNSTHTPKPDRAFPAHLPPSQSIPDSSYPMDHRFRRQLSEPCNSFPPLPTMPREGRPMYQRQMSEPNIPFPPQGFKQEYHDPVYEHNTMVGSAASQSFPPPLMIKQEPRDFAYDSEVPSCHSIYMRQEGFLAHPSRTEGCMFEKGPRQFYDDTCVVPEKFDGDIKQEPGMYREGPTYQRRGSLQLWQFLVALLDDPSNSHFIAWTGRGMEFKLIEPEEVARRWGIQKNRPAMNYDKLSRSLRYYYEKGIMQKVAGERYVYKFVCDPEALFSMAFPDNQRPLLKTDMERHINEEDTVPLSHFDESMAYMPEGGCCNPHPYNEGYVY
# Outline: as §1
# ERF = target: T6, ERF (Homo sapiens, UniProt P50548 1-548); settings: protein: recombinant; tags: N-terminal GST; dsDNA, one strand shown
# T6 sequence: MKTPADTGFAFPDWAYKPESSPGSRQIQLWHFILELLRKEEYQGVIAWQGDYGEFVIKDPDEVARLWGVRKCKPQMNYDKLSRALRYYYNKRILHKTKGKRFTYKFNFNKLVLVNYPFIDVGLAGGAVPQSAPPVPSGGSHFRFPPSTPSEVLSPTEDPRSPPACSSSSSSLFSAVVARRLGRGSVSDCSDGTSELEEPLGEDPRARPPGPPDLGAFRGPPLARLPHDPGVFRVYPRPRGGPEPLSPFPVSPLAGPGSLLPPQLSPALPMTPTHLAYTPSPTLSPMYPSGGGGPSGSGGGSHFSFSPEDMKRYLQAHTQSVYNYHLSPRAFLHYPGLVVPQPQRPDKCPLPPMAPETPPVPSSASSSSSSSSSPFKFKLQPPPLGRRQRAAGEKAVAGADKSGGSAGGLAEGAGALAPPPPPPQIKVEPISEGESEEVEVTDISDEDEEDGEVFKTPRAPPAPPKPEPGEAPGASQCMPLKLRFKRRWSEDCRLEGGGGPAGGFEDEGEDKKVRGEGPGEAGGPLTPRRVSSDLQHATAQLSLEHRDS
# Outline: as §1
# ETV3L = target: T7, ETV3L (Homo sapiens, UniProt Q6ZN32 1-361); settings: protein: recombinant; tags: N-terminal GST; dsDNA, one strand shown
# T7 sequence: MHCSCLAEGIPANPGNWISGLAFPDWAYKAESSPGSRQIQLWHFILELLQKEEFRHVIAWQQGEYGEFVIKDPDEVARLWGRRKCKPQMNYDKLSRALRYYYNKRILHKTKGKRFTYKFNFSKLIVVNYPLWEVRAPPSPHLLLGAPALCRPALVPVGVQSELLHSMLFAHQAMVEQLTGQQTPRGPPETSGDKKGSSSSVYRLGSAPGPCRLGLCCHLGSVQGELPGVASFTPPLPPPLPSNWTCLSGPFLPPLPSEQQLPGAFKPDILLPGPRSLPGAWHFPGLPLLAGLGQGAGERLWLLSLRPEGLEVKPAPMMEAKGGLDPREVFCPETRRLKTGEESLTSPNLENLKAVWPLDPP
# Outline: as §1
# ETS2 = target: T8, ETS2 (Homo sapiens, UniProt P15036 1-469); settings: protein: recombinant; tags: N-terminal GST; dsDNA, one strand shown
# T8 sequence: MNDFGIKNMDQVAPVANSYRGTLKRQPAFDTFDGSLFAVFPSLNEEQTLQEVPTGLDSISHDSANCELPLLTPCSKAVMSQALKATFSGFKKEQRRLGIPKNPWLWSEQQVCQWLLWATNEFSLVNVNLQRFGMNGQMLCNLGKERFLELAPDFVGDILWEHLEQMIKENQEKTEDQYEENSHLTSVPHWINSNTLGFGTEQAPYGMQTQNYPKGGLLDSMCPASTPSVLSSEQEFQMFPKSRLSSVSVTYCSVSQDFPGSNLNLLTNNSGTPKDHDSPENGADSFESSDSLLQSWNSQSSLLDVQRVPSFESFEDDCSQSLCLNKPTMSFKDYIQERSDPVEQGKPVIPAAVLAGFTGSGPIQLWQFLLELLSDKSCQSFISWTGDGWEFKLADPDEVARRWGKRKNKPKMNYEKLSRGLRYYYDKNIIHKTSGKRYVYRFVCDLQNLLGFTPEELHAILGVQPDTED
# Outline: as §1
# SPDEF = target: T9, SPDEF (Homo sapiens, UniProt O95238 1-335); settings: protein: recombinant; tags: N-terminal GST; dsDNA, one strand shown
# T9 sequence: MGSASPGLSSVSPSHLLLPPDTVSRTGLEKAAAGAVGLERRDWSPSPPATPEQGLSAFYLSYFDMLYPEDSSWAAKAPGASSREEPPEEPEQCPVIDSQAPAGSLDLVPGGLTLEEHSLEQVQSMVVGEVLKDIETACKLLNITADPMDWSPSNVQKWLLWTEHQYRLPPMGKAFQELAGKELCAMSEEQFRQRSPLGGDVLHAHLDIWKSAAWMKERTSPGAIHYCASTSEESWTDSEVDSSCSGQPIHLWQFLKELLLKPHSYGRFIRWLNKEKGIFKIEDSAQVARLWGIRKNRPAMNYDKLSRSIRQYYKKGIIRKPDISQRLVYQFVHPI
# Outline: as §1
# ETV7 = target: T10, ETV7 (Homo sapiens, UniProt Q9Y603 1-341); settings: protein: recombinant; tags: N-terminal GST; dsDNA, one strand shown
# T10 sequence: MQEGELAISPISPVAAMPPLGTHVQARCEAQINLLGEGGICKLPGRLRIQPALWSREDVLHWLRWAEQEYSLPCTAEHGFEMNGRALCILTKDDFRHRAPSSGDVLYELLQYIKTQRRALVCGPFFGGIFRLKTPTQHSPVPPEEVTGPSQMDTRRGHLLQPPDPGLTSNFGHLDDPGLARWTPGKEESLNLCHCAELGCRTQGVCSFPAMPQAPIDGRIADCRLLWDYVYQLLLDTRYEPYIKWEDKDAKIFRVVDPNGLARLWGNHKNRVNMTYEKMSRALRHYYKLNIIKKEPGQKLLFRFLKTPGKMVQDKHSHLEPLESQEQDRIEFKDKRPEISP
# Outline: as §1
# ELF5 = target: T11, ELF5 (Homo sapiens, UniProt Q9UKW6-2 1-255); settings: protein: recombinant; tags: N-terminal GST; dsDNA, one strand shown
# T11 sequence: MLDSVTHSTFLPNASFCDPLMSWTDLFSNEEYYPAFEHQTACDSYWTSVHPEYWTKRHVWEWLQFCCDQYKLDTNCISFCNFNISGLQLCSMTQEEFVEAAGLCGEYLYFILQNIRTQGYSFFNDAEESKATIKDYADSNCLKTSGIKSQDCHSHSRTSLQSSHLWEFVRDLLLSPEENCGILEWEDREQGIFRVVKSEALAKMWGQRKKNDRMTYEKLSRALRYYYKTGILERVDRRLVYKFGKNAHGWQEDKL
# Outline: as §1
# ETV3 = target: T12, ETV3 (Homo sapiens, UniProt P41162-2 1-143); settings: protein: recombinant; tags: N-terminal GST; dsDNA, one strand shown
# T12 sequence: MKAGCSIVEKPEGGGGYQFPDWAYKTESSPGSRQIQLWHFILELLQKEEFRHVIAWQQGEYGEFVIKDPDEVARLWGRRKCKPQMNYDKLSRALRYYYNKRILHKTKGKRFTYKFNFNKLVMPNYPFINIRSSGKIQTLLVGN
# Outline: as §1
# ETV6 = ETV6 (Homo sapiens, UniProt P41212 1-452); settings: protein: recombinant; tags: N-terminal GST; dsDNA, one strand shown
# Sequence of ETV6 (P41212 whole entry): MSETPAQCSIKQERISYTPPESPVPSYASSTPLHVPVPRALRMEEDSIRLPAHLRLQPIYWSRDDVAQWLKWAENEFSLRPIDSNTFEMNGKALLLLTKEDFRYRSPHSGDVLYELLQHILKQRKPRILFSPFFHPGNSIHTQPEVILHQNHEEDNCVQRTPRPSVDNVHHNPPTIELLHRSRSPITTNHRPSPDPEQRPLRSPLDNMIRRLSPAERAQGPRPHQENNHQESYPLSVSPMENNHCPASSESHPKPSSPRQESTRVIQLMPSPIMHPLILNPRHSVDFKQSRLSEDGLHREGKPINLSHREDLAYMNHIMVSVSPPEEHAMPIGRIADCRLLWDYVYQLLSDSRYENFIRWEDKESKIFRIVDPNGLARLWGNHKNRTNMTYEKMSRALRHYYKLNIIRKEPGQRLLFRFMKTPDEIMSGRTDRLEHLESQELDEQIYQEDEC
# Outline: as §1
sequence,measurement,setting,value
CCGTCC,binding signal,FEV,"1.38 fold enrichment (6-mer frequency, TF over GST control)"
same,binding signal,ETV5,"1.26 fold enrichment (6-mer frequency, TF over GST control)"
same,binding signal,HSF1,"1.03 fold enrichment (6-mer frequency, TF over GST control)"
same,binding signal,SPIC,"1.39 fold enrichment (6-mer frequency, TF over GST control)"
same,binding signal,ELF4,"1.37 fold enrichment (6-mer frequency, TF over GST control)"
same,binding signal,ELK4,"1.28 fold enrichment (6-mer frequency, TF over GST control)"
same,binding signal,ETV2,"1.8 fold enrichment (6-mer frequency, TF over GST control)"
same,binding signal,ELF3,"1.43 fold enrichment (6-mer frequency, TF over GST control)"
same,binding signal,ETV1,"1.38 fold enrichment (6-mer frequency, TF over GST control)"
same,binding signal,ERF,"1.51 fold enrichment (6-mer frequency, TF over GST control)"
same,binding signal,ETV3L,"1.38 fold enrichment (6-mer frequency, TF over GST control)"
same,binding signal,ETS2,"1.38 fold enrichment (6-mer frequency, TF over GST control)"
same,binding signal,SPDEF,"1.55 fold enrichment (6-mer frequency, TF over GST control)"
same,binding signal,ETV7,"1.27 fold enrichment (6-mer frequency, TF over GST control)"
same,binding signal,ELF5,"1.36 fold enrichment (6-mer frequency, TF over GST control)"
same,binding signal,ETV3,"1.51 fold enrichment (6-mer frequency, TF over GST control)"
same,binding signal,ETV6,"1.29 fold enrichment (6-mer frequency, TF over GST control)"
